The source of these data is PubChem BioAssay.

Assay [1] concerns Human papillomavirus type 1a protein E7 (residues 44-93). Briefly: HPV1a E7 fragment binders on microarrays, primary screen, biochemical, small-molecule microarray, residues 44-93, 635 nm fluorescence (AID 1108).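 Note: E7 fragment applied at 1 µg/mL in TBST for 1 h at 4 C; score combines spot fluorescence with its signal to noise ratio.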 The settings on record: small-molecule microarray binding, fluorescence 635 nm; higher = more signal.
Assay [2] in a line: modulators of HCV replicon luciferase signal, primary screen, HCV replication inhibitor project, Huh7 cells, luciferase reporter (AID 1109).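 Note: huh7 hepatoma cells harbouring a luciferase neomycin HCV replicon reporter; luciferase luminescence as measure of HCV replicon replication; test concentration not given here.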 The following applies: 48 h, higher = more signal.
For assay [3], the target named is Left-right determination factor 2 (Homo sapiens) (UniProt O00292). Briefly: LEFTY2 binders on small-molecule microarrays, primary screen, biochemical, small-molecule microarray, 635 nm fluorescence scan (AID 1110). The following applies: LEFTY2 binding, higher = more signal.
Chain of Left-right determination factor 2 (Homo sapiens) (O00292 whole entry, looked up): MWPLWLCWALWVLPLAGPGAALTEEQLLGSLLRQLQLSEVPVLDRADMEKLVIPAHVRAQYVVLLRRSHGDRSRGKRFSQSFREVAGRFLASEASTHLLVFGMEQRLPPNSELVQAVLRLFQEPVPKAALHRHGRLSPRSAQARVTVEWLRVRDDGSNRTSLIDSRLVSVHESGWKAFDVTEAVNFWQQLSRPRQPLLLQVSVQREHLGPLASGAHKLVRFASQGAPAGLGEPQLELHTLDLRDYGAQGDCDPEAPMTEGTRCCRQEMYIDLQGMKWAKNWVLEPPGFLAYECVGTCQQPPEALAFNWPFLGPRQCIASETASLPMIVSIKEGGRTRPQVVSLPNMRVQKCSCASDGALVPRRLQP
For assay [4], the target named is Calmodulin-1 (Homo sapiens) (UniProt P0DP23). Briefly: CALM1 binders on microarrays, EGTA buffer, profiling panel, biochemical, small-molecule microarray, Cy5-labelled CALM1 (AID 1111).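 Note: labelled calmodulin applied in Tris saline Tween buffer holding calcium plus EGTA and DTT.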 The settings on record: Cy5-CALM1 binding fluorescence, higher = more signal.
Assay [5] shares this target. Description: calcium-bound CALM1 binders on microarrays, profiling panel, artefact control for SMM control-protein annotation, biochemical, small-molecule microarray, Cy5-labelled CALM1, plus calcium (AID 1112).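 Note: score merges spot fluorescence with signal to noise from triplicate slides.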 The following applies: Cy5-CALM1 binding fluorescence, higher = more signal.
Assay [6] can be described thus: small-molecule microarray binders of probe aWnt5a, primary screen, biochemical, biotinylated probe, 635/667 nm fluorescence (AID 1113).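 Note: score merges 667 nm fluorescence intensity with signal-to-noise per printed feature.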 The following applies: higher = more signal.
A short description of assay [7]: small-molecule microarray binders of probe aShh, primary screen, biochemical, biotinylated probe, 635/667 nm fluorescence (AID 1114).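 Note: probe is biotin-labelled aShh protein from a stem cell growth factor screen; measures binding of labelled protein to compounds printed on the slide; score merges feature fluorescence at 667 nm with signal-to-noise.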 The settings on record: higher = more signal.
Assay [8] is described as follows: small-molecule microarray binders of probe aNog, primary screen, biochemical, biotinylated probe, 635/667 nm fluorescence (AID 1115).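 Note: probe is biotinylated aNog protein used at 0.15 µg/mL for 1 h at 4 C; z-score combines 667 nm fluorescence of each spot with its signal to noise.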 The following applies: higher = more signal.
Assay [9] deals with Torsin-1A-interacting protein 1 (Homo sapiens) (UniProt Q5JTV8). Briefly: LAP1 binders from COS7 cell lysate, primary screen, small-molecule microarray, 635/667 nm fluorescence (AID 1116). The following applies: COS7-hLAP1 lysate binding, 635 nm fluorescence, higher = more signal.
Chain of Torsin-1A-interacting protein 1 (Homo sapiens) (Q5JTV8 whole entry, looked up): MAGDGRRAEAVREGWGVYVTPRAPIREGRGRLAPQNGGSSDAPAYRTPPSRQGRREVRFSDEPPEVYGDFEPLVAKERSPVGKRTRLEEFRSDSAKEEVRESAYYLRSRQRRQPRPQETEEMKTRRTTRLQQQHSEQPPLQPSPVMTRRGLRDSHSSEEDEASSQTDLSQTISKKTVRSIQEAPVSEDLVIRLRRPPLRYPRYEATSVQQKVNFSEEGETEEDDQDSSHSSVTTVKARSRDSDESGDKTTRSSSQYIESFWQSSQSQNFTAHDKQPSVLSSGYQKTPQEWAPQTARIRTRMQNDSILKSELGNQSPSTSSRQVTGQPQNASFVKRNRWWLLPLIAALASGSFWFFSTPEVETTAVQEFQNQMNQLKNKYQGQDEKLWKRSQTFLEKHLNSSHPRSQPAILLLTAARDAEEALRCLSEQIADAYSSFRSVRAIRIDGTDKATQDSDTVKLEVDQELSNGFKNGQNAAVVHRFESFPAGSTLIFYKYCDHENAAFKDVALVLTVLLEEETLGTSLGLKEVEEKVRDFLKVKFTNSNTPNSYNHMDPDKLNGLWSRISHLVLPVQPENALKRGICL
The target in assay [10] is Alpha-bungarotoxin (Bungarus multicinctus) (UniProt P60615). Description: alpha-bungarotoxin binders on microarray, profiling panel, artefact control for SMM control protein annotation, biochemical, small-molecule microarray, Alexa647 label, 635/667 nm fluorescence (AID 1117). The settings on record: alpha-BTX-A647 binding fluorescence, higher = more signal.
Chain of Alpha-bungarotoxin (Bungarus multicinctus) (P60615 whole entry, looked up): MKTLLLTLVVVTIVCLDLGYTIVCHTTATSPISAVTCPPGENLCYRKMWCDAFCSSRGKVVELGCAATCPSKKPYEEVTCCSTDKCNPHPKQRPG

SMILES strings stand for the structures.

Regarding `CN(C)CCCC[C@@H]1NC(=O)[C@@H]2C[C@H](C(=O)NCCCCCNC(=O)CS)[C@H](c3ccc(O)cc3)N2C1=O`, the composite z-score was 0.664 in [1]; 1.17 in [3]; 0.0884 in assay [4]; 1.25 in [5]; -0.124 in assay [6]; 0.199 in assay [7]. In addition, the figures for the composite z-score in assay [8], in assay [9] and in assay [10] were 0.498, 0.761 and 1.65, respectively. In assay [2], this compound displayed a z-score of 0.873.

As to `CO[C@H]1O[C@H](CO)[C@@H](OC(=O)Nc2ccc(Oc3ccccc3)cc2)[C@H](OC(=O)Nc2ccccc2-c2ccccc2)[C@H]1OC(=O)Nc1ccccc1-c1ccccc1`, the composite z-score in [1] was 0.383; in assay [3], 0.975; in [4], 2.09; in assay [5] it was -0.107; in assay [6], 0.0676; in [7], 0.11. For the same compound, the figures for the composite z-score in assay [8], in [9] and in assay [10] were 0.786, 1.77 and 2.98, respectively. Moreover, the z-score in [2] is -3.97.

`C=CC[C@]1(C(=O)NCC(O)CO)N=C(c2ccc(OCCCO)cc2)O[C@H]1c1ccccc1` (stereo not given in full): the composite z-score was -0.72 in assay [1]; -0.418 in [3]; 1.66 in [4]; 1.12 in assay [5]; -0.0286 in [6]; 0.108 in assay [7]. For the same compound, the composite z-score was determined as 0.402 in assay [8], 3.97 in assay [9] and 1.29 in [10]. Moreover, the z-score in assay [2] is -0.294.

As to `COCCOC(=O)N1C(=O)[C@@]2(c3cc(C#CCNC(N)=O)ccc31)[C@H](C(=O)N1CCCCCCC1)[C@H]1C(=O)O[C@H](c3ccccc3)[C@H](c3ccccc3)N1[C@@H]2c1ccccc1OCCO`, the composite z-score in [1] was 1.32; in [3] it was 1.09; in assay [4], 0.886; in assay [5] it was 0.632; in [6], 0.193; in [7] it was 0.46. For the same compound, the composite z-score in assay [8] was 0.878; in assay [9], 0.845; in [10], 0.48. The z-score in assay [2] is -2.1.

As to `COCCOC(=O)N1C(=O)[C@@]2(c3cc(C#CCNC(N)=O)ccc31)[C@H](c1ccc(OCCO)cc1)N1[C@H](c3ccccc3)[C@H](c3ccccc3)OC(=O)[C@H]1[C@@H]2C(=O)Nc1nc2ccccc2s1`, the composite z-score in assay [1] came to 0.376; in [3] it was 1.24; in assay [4] it was 0.669; in assay [5] it was 0.701; in assay [6], 0.0136; in [7], 0.187. Also, the composite z-score in assay [8] was found to be 0.402; in assay [9], 0.114; in assay [10], 1.37. This compound also showed a z-score in [2] of -1.11.

On to `C=C(COC)/C(=C/C[C@H](OC(C)=O)c1ccc(OCCO)cc1)c1cnc2ccccc2c1`, for which the composite z-score in assay [1] was 0.5; in [3], 0.523; in assay [4], 0.339; in assay [5] it was 0.214; in assay [6], -0.001; in assay [7], 0.261. Further, the composite z-score in assay [8] amounted to 0.0107; in [9] it was 0.458; in [10], 1.56. In addition, the z-score in assay [2] was -0.773.

In the case of `Cc1ccc(S[C@]2(C(=O)O)CC(=O)N(Cc3ccccc3)[C@@H]2c2ccc(CO)cc2)cc1`, the composite z-score is -0.323 in assay [1]; -1.29 in assay [3]; 0.321 in assay [4]; 0.965 in assay [5]; -0.172 in [6]; 0.046 in [7]. The composite z-score is -0.0563 in assay [8], -0.257 in [9] and -0.198 in [10]. Also, the z-score in assay [2] turned out to be 0.764.

As to `O=C1C[C@@](C(=O)NC2CC2)(c2ccc([N+](=O)[O-])cc2)[C@@H](c2ccc(CO)cc2I)N1CC12CC3CC(CC(C3)C1)C2`, the composite z-score in [1] was 1.37; in assay [3], 0.672; in assay [4], 0.266; in assay [5] it was -0.151; in assay [6], 0.0644; in assay [7], 0.574. For the same compound, the composite z-score in assay [8] is -0.0719; in [9], 0.626; in assay [10], 0.905. Also, the z-score in assay [2] was -3.45.

Take `CN1C(=O)C2C=CC(C(O)c3ccc(N(C)C)cc3)N(Nc3ccc([N+](=O)[O-])cc3[N+](=O)[O-])C2C1=O` (stereo not given): the composite z-score in [1] is 0.501; in assay [3] it was 0.371; in [4], 0.49; in assay [5], 0.697; in assay [6] it was 0.055; in [7], 0.446. In addition, the values for the composite z-score in assay [8], in assay [9] and in assay [10] were 1.7, 1 and 0.988, respectively. Further, the z-score in assay [2] was -0.353.

On to `C=C(CCCC)/C(=C/C[C@@H](OC(=O)c1ccncc1)c1ccc(CO)o1)c1cnc2ccccc2c1`, for which the composite z-score was -0.41 in assay [1]; 1.48 in [3]; 1.38 in [4]; -0.0149 in assay [5]; 0.0973 in assay [6]; 0.213 in assay [7]. Besides, the composite z-score amounted to 0.889 in assay [8], 2.1 in assay [9] and 2.29 in [10]. In assay [2], this compound had a z-score of -1.13.

Consider `C=CCC(OC(C)=O)[C@@H]1[C@@H](N(Cc2cc3ccccc3o2)C(=O)c2ccc(C)cc2)c2cc(OCCCO)ccc2N1C(=O)c1ccc2ccccc2n1` (stereo not given in full), for which the composite z-score in [1] was -0.185; in assay [3] it was 0.21; in [4], -0.197; in assay [5], 0.574; in assay [6] it was -0.148; in [7], -0.043. In addition, the results for the composite z-score in assay [8], in [9] and in assay [10] were 0.421, -0.0354 and 0.432, respectively. In assay [2], the z-score turned out to be 0.725.

Take `CC(=O)Nc1ccc([C@H]2[C@H](C)CC[C@H]3C(=O)N4[C@@H](CC[C@@H](C)[C@@H]4c4ccc(NC(C)=O)cc4)C(=O)N32)cc1`: the composite z-score is 0.946 in assay [1]; 0.72 in [3]; 0.184 in [4]; -0.346 in assay [5]; -0.176 in [6]; 0.168 in assay [7]. Further, the values for the composite z-score in [8], in [9] and in assay [10] were 0.33, 0.424 and 0.884, respectively. The compound also returned a z-score in assay [2] of -0.288.

On to `CCCC/C=C/[C@H]([C@@H](O)Cc1ccccc1)N(CC#Cc1ccccc1)Cc1ccccc1Br`, for which the composite z-score in assay [1] is -0.373; in assay [3] it was -1.81; in [4], -0.269; in assay [5] it was 0.74; in assay [6], -0.166; in assay [7], -0.366. The composite z-score in [8] is -0.132; in assay [9], -0.356; in assay [10], -0.647. Also, the z-score in [2] was -1.29.

Turning to `Cc1ccc(S[C@]2(C(=O)NC3CC3)CC(=O)N(Cc3cc(C(F)(F)F)cc(C(F)(F)F)c3)[C@@H]2c2ccc(CO)cc2)cc1`, the composite z-score in assay [1] is 0.892; in assay [3], 0.267; in assay [4], -0.125; in assay [5], -0.493; in assay [6], -0.175; in assay [7], -0.174. Moreover, the composite z-score in [8] was -0.491; in [9] it was -0.0118; in [10], 0.296. Further, in [2], the z-score was -1.17.

As for `CC[C@@H]1C=C(C(=O)O)[C@H](c2ccccc2)N1S(=O)(=O)c1ccc([N+](=O)[O-])cc1`, the composite z-score in [1] is 0.672; in [3], -0.52; in assay [4], 0.354; in [5] it was 0.202; in assay [6] it was -0.0512; in assay [7], -0.138. Moreover, the results for the composite z-score in [8], in assay [9] and in assay [10] were -0.321, 1.41 and 0.427, respectively. This compound registered a z-score in assay [2] of -0.661.

Turning to `CO[C@H]1O[C@H](CO)[C@@H](OC(=O)CCc2ccccc2)[C@@H]2OC(=O)[C@H](Cc3cccc(Br)c3)C/C=C/C[C@@H](Cc3cccc(Br)c3)C(=O)O[C@@H]12`, the composite z-score in assay [1] was 0.234; in [3] it was -0.798; in assay [4], -0.638; in assay [5] it was -0.282; in [6] it was -0.0819; in [7], 0.103. Also, the composite z-score in assay [8] is 0.146; in assay [9], -0.0066; in [10], 2.14. In addition, the z-score in assay [2] was -0.93.
